# PLK1 PBD block: qHTS for Inhibitors of PLK1-PDB (polo-like kinase 1 - polo-box domain): Primary Screen. Serine/threonine-protein kinase PLK1 (Homo sapiens), P53350. Plk1 PBD binding of FITC phosphopeptide, fluorescence polarization. Potency, µM, for the others: max response, negative = inhibition, hits mostly inhibitors. 2.8% of 360,000 active. AID 720504, 2013; also: series mostly up to about 57 µM; % is scaled to controls: 0 for no effect and ±100 for the full control effect; nearly all actives have a fitted effect of over 65% in size
# BAZ2B inh: qHTS Assay for Inhibitors of BAZ2B. Bromodomain adjacent to zinc finger domain protein 2B (Homo sapiens), Q9UIF8. AlphaScreen BAZ2B-H3K14Ac peptide displacement. Potency, µM (series often up to 114 µM), without a hit: at the highest dose activity change, negative = inhibition, actives largely listed as inhibitors. 4.4% of 360,000 active; also: % is scaled to controls: 0 for no effect and ±100 for the full control effect; nearly all actives have a fitted effect of over 60% in size
#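 AlphaScreen displacement of biotin-H3(5-23)K14Ac peptide (50 nM final) from BAZ2B (50 nM final) in PBS pH 7.4, 0.01% Tween-20; complex preformed 30 min RT, then compounds (top 110 uM) 30 min RT, beads 20 min dark.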
# G9a inh: qHTS Assay for Inhibitors of Histone Lysine Methyltransferase G9a. Histone-lysine N-methyltransferase EHMT2 (Homo sapiens), Q96KQ7. G9a H3K9 monomethylation, AlphaScreen, 2 h. Potency, µM (doses to about 102 µM), inactives show at the top dose activity, negative = inhibition, usual class: inhibitors. 8.8% of 350,000 active. AID 504332, 2011; also: % is scaled to controls: 0 for no effect and ±100 for the full control effect; nearly all actives have a fitted effect of over 75% in size
# Target sequence (Q96KQ7 913-1193 limits assumed): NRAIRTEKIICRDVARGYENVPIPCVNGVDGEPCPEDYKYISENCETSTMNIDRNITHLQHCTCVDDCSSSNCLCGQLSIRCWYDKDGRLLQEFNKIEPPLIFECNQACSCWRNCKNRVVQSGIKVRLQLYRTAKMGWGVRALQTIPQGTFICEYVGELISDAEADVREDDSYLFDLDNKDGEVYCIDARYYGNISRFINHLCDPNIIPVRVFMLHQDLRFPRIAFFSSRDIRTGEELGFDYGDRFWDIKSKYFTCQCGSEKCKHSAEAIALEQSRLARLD
#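 AlphaScreen read-out: biotin-H3K9 peptide (500 nM) methylation by 20 nM enzyme with 20 uM SAM, 2 h at room temperature after 15 min compound preincubation; anti-monomethyl H3K9 antibody plus donor/acceptor beads, 10 min dark.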
# HP1b binding inh: HTS for Inhibitors of HP1-beta Chromodomain Interactions with Methylated Histone Tails. Chromobox protein homolog 1 (Homo sapiens), P83916. AlphaScreen HP1-beta / biotin-H3K9me3 peptide binding. 0.56% of 390,000 active. Potency, µM (top dose mostly 114 µM), for inactives: top-dose activity change, negative = inhibition, actives largely listed as inhibitors; also: nearly all actives have a fitted effect of over 70% in size
# Target sequence (P83916 whole entry, looked up): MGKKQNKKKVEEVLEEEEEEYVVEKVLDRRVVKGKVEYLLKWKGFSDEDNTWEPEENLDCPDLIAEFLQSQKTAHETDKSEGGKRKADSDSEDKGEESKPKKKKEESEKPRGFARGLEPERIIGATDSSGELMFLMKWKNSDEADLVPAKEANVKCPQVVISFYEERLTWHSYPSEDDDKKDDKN
#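 AlphaScreen: HP1-beta (50 nM) preformed 30 min with biotin-H3(1-18)K9me3 peptide (50 nM) in PBS pH 7.4, 0.01% Tween-20. Compound added for 30 min at RT, then streptavidin donor/nickel chelate acceptor beads (10 ug/mL) for 30 min.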
# JMJD2A Tudor: qHTS Assay for Inhibitors of JMJD2A-Tudor Domain; Lysine-specific demethylase 4A (Homo sapiens), O75164; AlphaScreen JMJD2A-Tudor / H3K4me3 peptide binding; Potency, µM (series often up to 114 µM), for inactives: at the highest dose activity change, negative = inhibition, most hits filed as inhibitors; 4.4% of 390,000 active; also: % is scaled to controls: 0 for no effect and ±100 for the full control effect; nearly all actives have a fitted effect of over 50% in size
# Sfp inh: qHTS Assay for Inhibitors of Bacillus subtilis Sfp phosphopantetheinyl transferase (PPTase) | 3.5% of 310,000 active | Biochemical Sfp PPTase activity, qHTS | Potency, µM, for inactives: largest response in the series, negative = inhibition, hits mostly inhibitors | 4'-phosphopantetheinyl transferase ffp (Bacillus subtilis), Q9F4F7 | AID 1490, 2009;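 also: the enzyme is Sfp with the accession as filed and its product quenches rhodamine fluorescence; 0% = enzyme reaction without inhibitor and -100% = no enzyme wells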
#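 With Hepes-Na pH 7.6 buffer containing 10 mM MgCl2, Sfp (15 nM) modified BHQ-2-YbbR (12.5 uM) using rhodamine-CoA (5 uM). Two reads 30 minutes apart at 525/598 nm yielded each well's rate.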
# An asterisk follows results filed as active; ? = inconclusive; . = no result given; [ ] = remark or other dose. Compounds with a hit are over-represented: about 12% of the library has one in this group of screens. Calls follow the shape of the dose curve; as a rule, active = well fitted curve in the direction sought with a large enough effect; inconclusive = small, poorly fitted or top-dose-only effect, or another doubt; inactive = no such curve, though single readings can be large; an effect the other way counts as inactive or inconclusive. Potency is read from the fitted curve at half-maximal effect.
SMILES,PLK1 PBD block,BAZ2B inh,G9a inh,HP1b binding inh,JMJD2A Tudor,Sfp inh
O=S(=O)(c1ccc(C(F)(F)F)cc1)N1CCN(c2nc(-c3cccs3)nc3ccccc23)CC1,.,.,.,64%,-12%,.
Cc1ccc(C2CC(=O)Oc3cc(C)c(Cl)c(C)c32)cc1 (configuration not stated),.,.,101%,.,.,-17%
COc1ccc(C2NC(=O)c3ccccc3N2)cc1OC (configuration not stated),-7%,4%,-15%[59 µM],44%,15%,21%
O=C1c2cccnc2C(O)N1Cc1ccco1 (configuration not stated),-16%,10%,6%[59 µM],12%,-14%,4%
CCOc1ccccc1NC(=O)COC(=O)c1c[nH]c2ccccc12,-7%,6%,50µM*,6%,-6%,.
COC(=O)C1C(=O)C(C(=O)/C=C/c2ccccc2)C(=O)CC1(C)C (configuration not stated),-10%,-37%,?,29%,-28%,-1%
COc1cc(SC#N)ccc1N=Cc1c(C)[nH]n(-c2ccc(C)c(C)c2)c1=O,?,-2%,10µM*,-8%,-19%,0%
COc1ccc(NCC(O)Cn2c(C)c(C)c3ccccc32)cc1 (configuration not stated),0%,40µM*,.,40µM*,?,5%
CN1CCCN(S(=O)(=O)c2ccccc2)CC1,1%,4%,-18%,-15%,?,4%
COc1cc(OC)cc(C(=O)Nc2ccc(-c3nc4cc(C(C)C)ccc4o3)cc2)c1,.,-1%,0%[59 µM],32%,5%,.
COc1cc(/C=N/n2cnnc2)ccc1OC(=O)c1cccnc1,7.5µM*,10%,4%[12.7 µM],-7%,?,3%
C=CCn1c(-c2ccc(Cl)cc2)cnc1SC(C)C(N)=O (configuration not stated),-13%,?,10µM*,20%,-33%,-4%
O=C1OCC(CO)(CO)N=C1NNc1ccccc1Cl,-9%,-5%,5.6µM*,-6%,?,-18%
COCCCNc1oc(COc2ccc(Cl)cc2Cl)nc1C#N,?,-37%,32µM*,-24%,?,-7%
CCOc1ccc(-c2nnc3ccc(SCC(=O)Nc4nc5ccc(C)cc5s4)nn23)cc1,-23%,2%,45µM*,52%,-7%[57.1 µM],?
Cc1c(NC(=O)c2ccco2)c(=O)n(-c2ccccc2)n1C,-5%,11%,8%,35%,-8%,8%
CCOC(=O)c1sc(NC(=O)c2ccco2)c(C#N)c1C,?,-3%,45µM*,-4%,2%,-16%
CCOC(=O)CSc1nc2c(sc3ccccc32)c(=O)n1CCO,.,-20%,2%[59 µM],-35%,56µM*,.
Cc1ccc(S(=O)(=O)NCCOc2nc(N(C)C)nc(N(C)C)n2)cc1,24µM*,-2%,.,-2%,-10%[11.4 µM],7%
Cc1ccc(CNC(=O)c2ccc3c(c2)NC(=O)C(CS(=O)(=O)Cc2cccc(C)c2)N3)cc1 (configuration not stated),.,6%[57.1 µM],14µM*,47%,-16%,.
c1ccc(N2CCN(Cc3ccsc3)CC2)nc1,-2%,79µM*,14µM*,?,3.2µM*,-13%
O=C(CSc1nc2ccccc2[nH]1)NCc1ccccc1,-5%,4%,17%,18%,-13%,2%
COC(=O)CSc1nc2c(c(-c3ccc(O)cc3)c1C#N)CCCC2,-18%,-25%,?,12%,-26%,-1%
COc1ccc(C(=O)CN2CCN(c3ccc(F)cc3)CC2)cc1OC,-4%,-7%,40µM*,31%,-24%,7%
C[C@]12CCC(=O)C=C1CCC1C2C(O)C[C@]2(C)C1CC[C@]2(O)C(=O)COC(=O)CCC(=O)O (some centres not stated),.,.,-3%[2.33 µM],.,.,12%
SMILES,PLK1 PBD block,BAZ2B inh,G9a inh,HP1b binding inh,JMJD2A Tudor,Sfp inh
Nc1cc(Cl)ccc1N1CCCCC1,-2%,-14%,1%,11%,-9%,9%
O=C(Nc1nc2nc(-c3ccccc3)cc(=O)n2[nH]1)c1ccc(F)cc1,.,79µM*,15%[12.7 µM],30%,-10%,.
C=CCN(CC=C)C(=S)NC(=O)/C=C/c1ccccc1,15µM*,6%,17%[59 µM],?,22µM*,3%
Cc1cccc(C)c1NC(=O)C1(C)CSCC(=O)N1CCC(C)C (configuration not stated),-9%,.,.,.,.,.
S=C(NCC1CCCO1)N1CCN(Cc2ccccc2)CC1 (configuration not stated),-9%,20µM*,16µM*,20µM*,0.89µM*,?
COc1ccc(-c2cnc3c(NC(C)=O)cc(-c4ccsc4)cn23)cc1OC,24µM*,.,.,.,.,.
O=C1NC[C@H](CCCCN2C[C@H](Cc3ccccc3)N(CC3CCCCC3)C(=O)C2=O)N(CCc2ccccc2)C1=O,-13%,.,.,.,.,.
COCCNC(=O)C1(C)CCCN(C(=O)c2cccc(C(F)(F)F)c2)C1 (configuration not stated),-9%,.,.,.,.,.
Cc1coc(C)c1C(=O)CC1(O)C(=O)N(Cc2ccccc2)c2ccccc21 (configuration not stated),27µM*,?,-39%[59 µM],?,89µM*,?
CNc1oc(C)nc1S(=O)(=O)c1ccc(C)cc1,-28%,-1%,2%[0.0925 µM],?,?,45µM*
Cc1noc(C)c1-c1ccc(C(=O)Nc2ccc(C(C)C)cc2)c2occc12,2%,.,.,.,.,.
COc1ccc(CCC(=O)NC2CC(=O)N(c3ccc(OC)cc3)C2)cc1 (configuration not stated),.,8%,44%[59 µM],27%,-12%,.
CN(c1ccccc1)S(=O)(=O)c1ccc(C(=O)Nc2nnc(C3CC3)o2)cc1,6%,?,8%,12%,-24%,23%

# Assay outcomes: PubChem, National Center for Advancing Translational Sciences (NCATS)
